Laboratory results taken from paper PMC5540273 (PLoS ONE, 2017).

tested on: MYLK2
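Further: kd values determined as follow-up on hits from a single-replicate KINOMEscan panel screen.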

Row | SMILES | Kd [nM]
1 | O=C(Nc1n[nH]c2nc(-c3nccs3)c(Br)cc12)C1CCCC1 [SB-742609] | 130
2 | O=C(Nc1n[nH]c2nc(-c3nccs3)c(Br)cc12)C1CC1 [SB-742251] | 160
3 | O=C(Nc1n[nH]c2cc(-c3cccc(F)c3F)ccc12)C1CC1 [SB-733894] | 92

tested on: PDGFRA

Row | SMILES | Kd [nM]
4 | CC(=O)Nc1nc2cnc(Nc3cc(NC(=O)c4cccc(CCC#N)c4)ccc3C)nc2s1 | > 10000
5 | O=C(Nc1ccccc1)Nc1cccc(Oc2ccc3nccn3n2)c1 | 3.6
6 | Cn1ccc2ncnc(Oc3ccc(NC(=O)Nc4ccccc4)cc3)c21 | 25
7 | Cc1cccc(-c2nc(-c3ccc(S(C)(=O)=O)cc3)sc2-c2ccnc(NCCc3ccccc3)c2)c1 | 550

tested on: PDGFRB

Row | SMILES | Kd [nM]
8 | CC(=O)Nc1nc2cnc(Nc3cc(NC(=O)c4cccc(CCC#N)c4)ccc3C)nc2s1 | > 10000
9 | Fc1cc(Cl)ccc1Nc1ccnc2cc(I)ccc12 [GW551191] | 410
10 | CC(C)(C)c1ccc(C(=O)Nc2cn3cc(-c4cccnc4)ccc3n2)cc1 | 220
11 | Cc1ccc(NC(=O)Nc2cc(C(C)(C)C)nn2-c2ccccc2)cc1 [GSK1014915] | 340
12 | O=C(Nc1ccccc1)Nc1cccc(Oc2ccc3nccn3n2)c1 | 1
13 | COC(=O)c1c(-c2ccccc2)c2cc(C(=O)O)ccc2c(=O)n1Cc1ccccc1 | 75
14 | Cn1ccc2ncnc(Oc3ccc(NC(=O)Nc4ccccc4)cc3)c21 | 16
15 | COC(=O)c1c(-c2ccccc2)c2cc(OC)ccc2c(=O)n1Cc1ccccc1 | 110
16 | Cc1ccc(C(=O)Nc2ccc(Nc3ccnc4cc(-c5ccccn5)ccc34)cc2O)cc1.Cl [GW440146] | 480
17 | Cc1cccc(-c2nc(-c3ccc(S(C)(=O)=O)cc3)sc2-c2ccnc(NCCc3ccccc3)c2)c1 | 68
18 | Fc1cc(Cl)ccc1Nc1ccnc2cc(-c3ccc(CN4CCCCC4)o3)ccc12 [GW560116] | 210
19 | Cc1ccc(NC(=O)Nc2cccc(Cl)c2)cc1-c1ccc(C(=O)Nc2ccncc2)cc1 [GSK1398468] | 50
